# From PubChem BioAssay AID687001 (Broad Institute, 2013)
# Potency and affinity values are given separately. Calls of active or inactive are those of the source.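 The calls were made as follows: active = signal-lowering compounds whose fitted half-maximal concentration is at or below twice the top tested dose in every run; inconclusive = runs disagree, flat 30 to 70% inhibition, or poor curve fit; inactive = the rest.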
# Target: Protein S100-A4 (Homo sapiens) (UniProt P26447)
# Test: human S100A4 peptide interaction inhibition curves – biochemical, fluorescence polarization, cherry-picked hits, dose response (AID 687001);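 also: 0% = DMSO neutral control wells and -100% = TFP positive control wells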
# Conditions: FP, S100A4/TAMRA-myosin IIA peptide binding; series mostly up to 11 µM
# Chain of Protein S100-A4 (Homo sapiens) (P26447 whole entry, looked up): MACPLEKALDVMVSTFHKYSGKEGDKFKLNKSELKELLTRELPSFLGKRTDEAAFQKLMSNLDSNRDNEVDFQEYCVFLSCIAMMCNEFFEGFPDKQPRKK
SMILES,outcome,"activity change, negative = inhibition"
CCOCCCNC(=O)c1ccc2c(c1)N(CC)C(=O)c1ccccc1S2=O (centres undefined),inactive,
O=C1CCc2cc(S(=O)(=O)N3CCCCC3)cc3c2N1CCC3,inactive,
COc1cccc(C2c3[nH]c4ccccc4c3C[C@H]3C(=O)N(C)CC(=O)N23)c1 (some centres undefined),inactive,
Cc1ccc(-c2csc(NC3OC(=O)c4ccccc43)n2)cc1 (centres undefined),inactive,
Cc1sc2nc(SCC(=O)N3CCOCC3)[nH]c(=O)c2c1-c1ccccc1,inactive,
CN(CC1CCCN(CCc2ccc(Cl)cc2)C1)C(=O)CC(F)(F)F (centres undefined),inactive,
O=C(c1ccccc1)c1ccc(C(=O)N2CCN(c3ccccc3O)CC2)cc1,inactive,
O=C1CC(c2ccccc2)NN1 (centres undefined),inactive,
COc1ccc(OCC(=O)N2CCN(S(=O)(=O)c3ccc(Cl)s3)CC2)cc1,inactive,
O=C(CN(Cc1ccco1)C(=O)c1cccc(F)c1)Nc1ccccc1C(F)(F)F,inactive,
Fc1ccc(Nc2nc(N3CCOCC3)nc(N3CCOCC3)n2)cc1,inactive,
Cn1cc(SCC(=O)NC2CCCC2)c2ccccc21,inactive,
COc1ccc(-n2ncc3c2CC(C)(C)CC3NC(=O)CCc2c(C)nn(C)c2C)cc1 (centres undefined),inactive,
CCNC(=O)[C@@H]1[C@@H](CO)[C@@H]2Cn3c(ccc(-c4ccccc4)c3=O)[C@@H]2N1CC,inactive,
COc1cccc(S(=O)(=O)N2CC[C@@H]3[C@@H](CO)Nc4ccc(C#Cc5ccccc5)cc4[C@@H]32)c1,inactive,
O=C(O)c1ccc2c(c1)C(=O)N(c1cccc3ccccc13)C2=O,inactive,
CC(C)NC(=O)Nc1ccc2c(c1)C(=O)N([C@H](C)CO)C[C@@H](C)[C@H](CN(C)S(=O)(=O)c1ccccc1)OCCCC[C@@H](C)O2,inactive,
CCOc1ccc(N(CC(=O)NCCOc2ccccc2OC)S(=O)(=O)c2ccccc2)cc1,inactive,
Cc1ccc2[nH]c(=O)c3cc(C(=O)NCCC(C)C)sc3c2c1,inactive,
O=C(C[C@H]1CC[C@@H]2[C@H](COC[C@@H](O)CN2C(=O)Cc2ccccc2)O1)NC1CCCC1,inactive,

SMILES,outcome,"activity change, negative = inhibition"
COCCNC(=O)C[C@@H]1CC[C@H]2[C@@H](COC[C@H](O)CN2Cc2cccc(-c3ccncc3)c2)O1,inactive,
CN(CC(=O)NCC(=O)Nc1ccc(F)cc1)CC(=O)Nc1ccc(Cl)c(C(F)(F)F)c1,inactive,
Cc1ccc(C2=N/C(=C\c3ccc(F)cc3)C(=O)N2)cc1,inactive,
CN(C)c1ccc(/C=C(\C#N)C(=O)OCC(=O)N(C)C2CCS(=O)(=O)C2)cc1 (centres undefined),,128% [at 2.6 µM] (inactive)
COc1ccccc1CCNC(=O)C(=O)NCCC1CCCCN1S(=O)(=O)c1ccccc1 (centres undefined),inactive,
CON(C)S(=O)(=O)c1cccc(C(=O)Nc2cccc(S(=O)(=O)NC3=NCCCCC3)c2)c1,inactive,
CC(C)(C)OC(=O)C[C@H]1C/C=C\C[C@H](CC(=O)N[C@H](CO)Cc2ccccc2)C(=O)N[C@H](Cc2ccccc2)COC1=O,inactive,
CCOc1ccc(OCCC(=O)N(CC(=O)Nc2ccccc2C(F)(F)F)Cc2ccco2)cc1,inactive,
COc1ccccc1C(=O)NC(=O)COC(=O)c1ncc(Cl)c(Cl)c1Cl,inactive,
COc1ccc(CN2CCC(C(=O)Nc3ccc(Oc4cccnc4)cc3)CC2)c(C)c1C,inactive,
CC1(C(=O)Nc2ccc3c(c2)OCO3)CCN1C(=O)Cc1cccc2ccccc12 (centres undefined),inactive,
Nc1nc(SCC(=O)c2ccc(Cl)cc2)c2ncn(C3OC(CO)C(O)C3O)c2n1 (centres undefined),inactive,
COc1ccc(-c2coc(CCC(=O)N3CCN(c4cc(C)ccc4C)CC3)n2)cc1,inactive,
C[C@H](CO)N1C[C@H](C)[C@H](CN(C)Cc2ccccc2)Oc2ccc(NS(=O)(=O)c3ccccc3)cc2CC1=O,inactive,
CC=Cc1ccc2n(c1=O)C[C@H]1[C@H](CO)[C@@H](C(=O)NCC3CC3)[C@@H]2N1Cc1cccnc1 (mixture of isomers),inactive,
COc1ccc(CCN2CC(C(=O)NCCN3CCNC3=O)CCC2=O)cc1 (centres undefined),inactive,
CO[C@@H]1CN(C)C(=O)c2ccc(NC(=O)c3ccc(F)cc3)cc2OC[C@H](C)N(C(=O)CC2CC2)C[C@H]1C,inactive,
Cc1cc(Br)ccc1NC(=S)NC1CCCC1,inactive,
O=C1CN(Cc2ccc(F)cc2)C[C@@H]2[C@@H](c3ccc(-c4ccccc4F)cc3)[C@H](CO)N12,inactive,
